Source: PubChem BioAssay (EPA / NIEHS)
The source made the active and inactive calls. The calls were made as follows: active = hit-call score of the fitted dose curve at least 0.9, where 1 is the maximum; inactive = score below 0.9.

assay: Tanguay_ZF_120hpf_MUSC: Oregon State University Tanguay Lab 120 Hour Post-fertilization zebrafish Assay for Muscle Malformation (AID 2284401)
Procedure: Tanguay_ZF_120hpf is a whole embryo, multiplexed endpoint assay using zebrafish larvae exposed for 120 hours post fertilization on a 96-well plate.Tanguay_ZF_120hpf_MUSC is one of one assay component(s) measured or calculated from the Tanguay_ZF_120hpf assay. It is designed to make measurements of zebrafish development as detected with brightfield microscopy of developing zebrafish embryos.Data from the assay component Tanguay_ZF_120hpf_MUSC was analyzed into 1 assay endpoints. This assay endpoint, Tanguay_ZF_120hpf_MUSC, was analyzed in the positive analysis fitting direction relative to DMSO as the negative control and baseline of activity. Using a type of morphology reporter, gain-of-signal activity can be used to understand changes in developmentals as they relate to the whole embryo. To generalize the intended target to other relatable targets, this assay endpoint is annotated to the zebrafish development intended target family, where the subfamily is myogensis.
Zebrafish husbandry: Tropical 5D wild-type adult zebrafish were housed in at an approximate density of 1000 per 100 gallon tank at the Sinnhuber Aquatic Research Laboratory, Oregon State University, Corvallis, OR. Each tank was kept at standard laboratory conditions of 28C on a 14-h light/10-h dark photoperiod in fish water consisting of reverse osmosis water supplemented with a commercially available salt (Instant Ocean). Spawning funnels were placed into the tanks the night prior, and embryos were collected and staged. To increase bioavailability, the chorion was enzymatically removed using pronase (63.6mg/ml, >/= 3.5U/mg, Sigma-Aldrich: P5147) at 4 hours post fertilization (hpf) using a custom automated dechorionator.Chemical exposures: Six hpf dechorionated embryos were placed 1 embryo per well in a 96-well plate prefilled with 90 ul of EM using automated embryo placement systems (AEPS). Ten microliters of each row of dilution plate 2 was added to 2 exposure plates. The final DMSO concentration used was 0.64% (vol/vol). Thirty-two embryos were also exposed to 5uM trimethyltin chloride (positive control). Plates were sealed to prevent evaporation and foil covered to reduce light exposure and kept in a 28C incubator. Embryos were statically exposed until 120 hpf. At 24 hpf, embryos were assessed for photomotor response using a custom photomotor response analysis tool (PRAT) and for developmental toxicity endpoints (MO24: mortality at 24 hpf, DP: developmental progression, SM: spontaneous movement, and NC: notochord distortion). At 120 hpf, locomotor activity was measured using Viewpoint Zebralab and assessed for 13 endpoints. Zebrafish acquisition and analysis program (ZAAP), a custom program designed to inventory, acquire, and manage zebrafish data, was used to collect developmental endpoints as either present or absent (i.e., binary responses were recorded). If mortality occurred for an embryo (at either 24 or 120 hpf), the non-mortality endpoints were not measured.

Row | SMILES | outcome | AC50
1 | O=C(O)C(F)(OC(F)(F)C(F)(F)C(F)(F)F)C(F)(F)F (centres undefined) | inactive | –
2 | COC(=O)C(F)(F)C(F)(F)OC(F)(C(F)(F)F)C(F)(F)OC(F)=C(F)F (centres undefined) | inactive | –
3 | O=C(O)C(F)(F)OC(F)(F)C(F)(F)OC(F)(F)C(=O)O | inactive | –
4 | FC(F)(F)C(F)(C(F)(F)F)C(F)(F)C(F)(F)CC1CO1 (centres undefined) | inactive | –
5 | OCC(F)(F)OC(F)(F)C(F)(F)OC(F)(F)C(F)(F)OC(F)(F)F | inactive | –
6 | OCC(F)(F)OC(F)(F)C(F)(F)OC(F)(F)CO | inactive | –
7 | C=CC(=O)OCC(F)(F)C(F)F | – | 54.6 µM (active)
8 | OCC(F)(F)OC(F)(F)C(F)(F)OC(F)(F)C(F)(F)OC(F)(F)CO | – | 36.7 µM (active)
9 | O=S(=O)(F)C(F)(F)C(F)(F)C(F)(F)C(F)(F)C(F)(F)C(F)(F)C(F)(F)C(F)(F)F | inactive | –
10 | CC(O)C(F)(F)C(F)(F)F (centres undefined) | inactive | –
11 | O=C(O)C=CC(F)(C(F)(F)F)C(F)(F)F | inactive | –
12 | NC(=O)C(F)(F)C(F)(F)F | inactive | –
13 | O=C(O)C(F)(F)OC(F)(F)C(F)(F)OC(F)(F)F | inactive | –
14 | O=C(O)C(F)(F)C(F)(F)C(=O)O | inactive | –
